The campaign covered roughly 1,000 compounds. Fewer than 10 were called active. A selection follows. Unmarked numbers belong to inactive results. How the calls were made is not given here.

A short description of this assay: E. coli UDG inhibitors, confirmation, counter-screen for APOBEC3A inhibitor project, biochemical, single concentration, fluorescence, FAM/TAMRA oligo (AID 504714). As to conditions: UDG counterscreen, FAM/TAMRA uracil oligo fluorescence; at 20 µM; hits give high values.
The inhibition is the drop in the measured response relative to a control, in per cent. For `CCCN1C2=C(C(=O)CCC2)C(c2ccc(O)c(Br)c2)C2=C1CCCC2=O`, the inhibition is 0.9%. As for `COc1ccc(CNc2nnnn2C)cc1`, the figure is -2.73%. As for `CCN1C(=NCC(C)C)N[C@@H](CCc2ccccc2)[C@H](C(=O)NCC(C)C)[C@H]1C`, the figure is -1.61%. As for `COC(=O)C[n+]1cccc2ccccc21`, the figure is -1.97%.

Take `N#Cc1ccsc1NC(=O)CN1CCN(S(=O)(=O)c2cc(Cl)ccc2Cl)CC1`: the inhibition was -0.63%. Consider `COc1ccc(Br)cc1CN(C)C(=O)C1CC(=O)N(C2CCCC2)C1` (centres undefined), for which the inhibition was 1.84%.

With `COCCCn1c(Cc2csc(Nc3cccc(Cl)c3)n2)nnc1SCC(=O)OC1CCCCC1`, the inhibition is 5.59%. As for `COc1ccc(CCNC(=O)COC(=O)/C=C/c2cccs2)cc1OC`, the figure is -1.3%; as for `COc1ccccc1CCNC(=O)C1CCN(C(=O)/C=C/c2ccccc2)CC1`, 2%; as for `CCCCNC(=O)CSc1nc2ccc(NC(=O)CSc3nnc(N)s3)cc2s1`, -1.96%. With `CC(C)CCOc1ccc(C(=O)C[N+]2(C)CCOCC2)cc1`, the inhibition is 1.5%. As for `O=C(c1ccc(CS(=O)(=O)c2ccccc2)o1)N1CCN(c2ccccc2)CC1`, the figure is -1.02%; as for `COC(=O)C1=C(C)N(Cc2ccccc2)C(=NCCCOC(C)C)N[C@H]1c1ccccc1`, -3.67%. The figure for `CC1(C)CC(N2CCN(C(c3ccccc3)c3ccccc3)CC2)=CC(=[N+]2CCCCC2)C1` is -2.53%; for `S=C(Nc1cccnc1)Nc1ccccn1` it is -1.6%; for `CC1(C)Oc2ccc3ccc(=O)oc3c2/C(=C/NCCO)C1=O` it is -2.48%. The figure for `NS(=O)(=O)c1cc(C(=O)OCC(=O)NNC(=O)c2ccccc2)ccc1Cl` is 5.01%.

For `O=C1c2oc3ccccc3c(=O)c2C(c2cccc(O)c2)N1c1ccccn1` (centres undefined), the inhibition is 3.41%. The figure for `CSc1nnc(SCc2nc3sc(C(=O)O)c(C)c3c(=O)[nH]2)s1` is -3.34%; for `CCn1c(SCC(=O)Nc2cccc(F)c2)nnc1-c1cc2cc(Br)ccc2o1` it is 6.96%; for `CCOC(=O)c1ccc(NC(=O)CSc2ncccn2)cc1` it is 1.35%.

Take `Cc1ccc(CCCOC(=O)C[N+]2(C)CCCCC2)cc1`: the inhibition was 0.55%. As for `C[N+](C)(CCCCCC[N+](C)(C)CCCN1C(=O)c2cccc3cccc(c23)C1=O)CCCN1C(=O)c2cccc3cccc(c23)C1=O`, the figure is 1.2%; as for `CC(Oc1ccc(F)cc1)C(=O)Nc1cc(S(=O)(=O)N2CCOCC2)ccc1N1CCN(C)CC1` (centres undefined), -3.61%; as for `C=CC1=C(C(=O)O)N2C(=O)[C@@H](NC(=O)/C(=N/OCC(=O)O)c3csc(N)n3)[C@H]2SC1`, -3.4%. The figure for `O=C(COC(=O)c1cnc(Cl)c(Cl)c1)NCc1ccco1` is 0.62%. Take `Cc1ccc(C(=O)N/N=C\c2cc(Br)c(Br)o2)cn1`: the inhibition was 2.94%. Take `CC(C)c1ccc(/C=C2\NC(=O)NC2=O)cc1`: the inhibition was -1.04%. The figure for `CC[n+]1cc(C)ccc1/C=C/c1ccc(N(C)C)cc1` is -2.09%; for `CS(=O)(=O)c1ccc2c(c1)SC1=NC(=O)/C(=C/c3ccco3)C(=N)N12` it is 1.37%.

On to `CC(=O)Nc1ccc(NC(=O)C2CCCN(S(=O)(=O)c3ccc(Cl)cc3)C2)cc1` (centres undefined), for which the inhibition is 7.05%. As for `CCNC(=O)COC(=O)CCNC(=O)c1cccc(C)c1`, the figure is -0.25%.

For `CC(=O)Nc1ccc(Nc2cc(C)nc(Nc3ccc(NC(C)=O)cc3)n2)cc1`, the inhibition was 4.81%. With `CCCCCCCC[n+]1cccc(C(=O)N2c3c(nc(N)[nH]c3=O)NC(C)C2C)c1` (centres undefined), the inhibition is -1.86%. Take `C[n+]1ccc(C(=O)NCc2ccccc2)cc1`: the inhibition was -2.62%.

Consider `CCN1C(=NCCc2cccnc2)N[C@@H](c2ccccc2)[C@H](C(=O)OC)[C@H]1C`, for which the inhibition was -0.96%. The figure for `O=C(Nc1cccc(-c2nc3ccccc3[nH]2)c1)c1ccc(C(=O)Nc2cccc(-c3nc4ccccc4[nH]3)c2)cc1` is -1.03%; for `CC(/C=C/c1ccccc1)=N\NC(=O)C1CC1(C)c1ccccc1` (centres undefined) it is 1.23%; for `Cc1cc2c(cc1C)[n+](C)cn2CC(O)COCC1CC=CCC1` (centres undefined) it is 4.84%. The figure for `Cc1csc(SCC(=O)Nc2sccc2C#N)n1` is -2.94%. `COc1ccc(C)cc1NC(=O)CCCN1C(=O)NC(C)(C)C1=O`: the inhibition was 2.69%.

For the compound `CCN(CC)CCCNC(=O)CCn1nc(-c2ccc(Cl)cc2)ccc1=O`, the inhibition is -0.02%. The figure for `N#Cc1ncc(C(F)(F)F)cc1Oc1cccnc1` is -2.52%. As for `C[N+]1(CCNC(=O)/C=N/O)CCCCC1`, the figure is 2.37%; as for `CSc1nnc(-c2ccncc2)n1CCCN1CCCC1=O`, 2.58%. As to `C[N+]1(CC(O)COc2ccccc2)CCN(C(=O)c2ccc([N+](=O)[O-])cc2)CC1` (centres undefined), the inhibition is -0.77%.

`CCCc1nc(-c2cc3cc(C)ccc3[nH]c2=O)no1`: the inhibition was -1.41%.

As to `CCN1C(=NCc2ccc(OC)cc2)N[C@@H](CCc2ccccc2)[C@H](C(=O)NCc2ccc(OC)cc2)[C@H]1C`, the inhibition was 2.26%. As for `CCS(=O)(=O)c1ccc(-c2cccc(NC(=O)c3ccc(Br)o3)c2)nn1`, the figure is -1.58%; as for `COc1ccc(Cc2nnc(NC(=O)c3ccc(OC)cc3OC)s2)cc1`, 2.26%. With `Cc1nnc(N/N=C/c2ccccn2)[nH]c1=O`, the inhibition is 3.44%.

As for `COc1ccccc1-c1noc(CSc2nc(C)cc(=O)[nH]2)n1`, the inhibition was -1.99%. As for `N#Cc1ccccc1CN1C(=O)S/C(=C/c2cccn2-c2cccc(C(=O)O)c2)C1=O`, the figure is -1.19%.

Turning to `CC[n+]1c(C)n(-c2ccccc2)c2ccc(NC(C)=O)cc21`, the inhibition is -1.23%.

For the origin of these results see PubChem BioAssay AID504714 (Sanford-Burnham Center for Chemical Genomics, 2011).
